Assay results: PubChem BioAssay AID1159580 (chemical genetic matrix, 2015)
In all, about 5,500 compounds went through this assay and about 2,000 (36%) were called active. About 18% were inconclusive and are not listed. The list shows a part of the results. A number with no mark means an inactive call. Rule as the data show it: active = normalized growth mostly below about 0.91 (no sharp cut-off); inconclusive = no clear call, values can overlap the other calls; inactive = mostly above about 0.92.

Experiment: chemical genetic growth profiling, strain panel (AID 1159580);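 also: tested at 20 µM; growth read once vehicle control cultures reached saturation at 30 °C; 1 = growth at the plate median or of vehicle wells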
Settings: S. cerevisiae deletion strains, growth OD
[1] = locus YDL101C, strain DUN1, stronger effect = lower value
[2] = locus YHR030C, strain SLT2, stronger effect = lower value
[3] = locus YHR079C, strain IRE1, stronger effect = lower value
[4] = locus YJL095W, strain BCK1, stronger effect = lower value
[5] = locus YJR066W, strain TOR1, stronger effect = lower value
[6] = locus YLR113W, strain HOG1, stronger effect = lower value
[7] = locus YNL183C, strain NPR1, stronger effect = lower value
[8] = locus YOR231W, strain MKK1, stronger effect = lower value
[9] = locus YPL256C, strain CLN2, stronger effect = lower value

For `N#CC(C#N)=C/C=C(/Sc1nc2ccccc2s1)c1ccc(Br)cc1`, the normalized growth (locus YAR019C, strain CDC15, stronger effect = lower value) was 0.148 (active), the normalized growth (locus YBL105C, strain PKC1, stronger effect = lower value) was 0.157 (active) and the normalized growth (locus YBR135W, strain CKS1, stronger effect = lower value) was 0.189 (active). The normalized growth (locus YBR136W, strain MEC1, stronger effect = lower value) was 0.206 (active), the normalized growth (locus YBR160W, strain CDC28, stronger effect = lower value) was 0.22 (active) and the normalized growth (locus YDL017W, strain CDC7, stronger effect = lower value) was 0.207 (active). The normalized growth (locus YDL028C, strain MPS1, stronger effect = lower value) was 0.28 (active), the normalized growth [1] was 0.338 (active) and the normalized growth (locus YDL108W, strain KIN28, stronger effect = lower value) was 0.289 (active). For the same compound, the normalized growth (locus YDL132W, strain cdc53, stronger effect = lower value) was 0.299 (active), the normalized growth (locus YDL214C, strain PRR2, stronger effect = lower value) was 0.144 (active) and the normalized growth (locus YDR052C, strain DBF4, stronger effect = lower value) was 0.695 (active). For the same compound, the normalized growth (locus YDR054C, strain cdc34, stronger effect = lower value) was 0.145 (active), the normalized growth (locus YDR226W, strain ADK1, stronger effect = lower value) was 0.28 (active) and the normalized growth (locus YDR477W, strain SNF1, stronger effect = lower value) was 0.144 (active). The normalized growth (locus YER123W, strain YCK3, stronger effect = lower value) was 0.217 (active), the normalized growth (locus YER133W, strain GLC7, stronger effect = lower value) was 0.168 (active) and the normalized growth (locus YFL009W, strain cdc4, stronger effect = lower value) was 0.317 (active). For the same compound, the normalized growth (locus YFL029C, strain CAK1, stronger effect = lower value) was 0.153 (active), the normalized growth (locus YFR003C, strain YPI1, stronger effect = lower value) was 0.253 (active) and the normalized growth (locus YFR019W, strain FAB1, stronger effect = lower value) was 0.146 (active). The normalized growth (locus YFR028C, strain CDC14, stronger effect = lower value) was 0.187 (active), the normalized growth (locus YGR040W, strain KSS1, stronger effect = lower value) was 0.156 (active) and the normalized growth (locus YGR052W, strain FMP48, stronger effect = lower value) was 0.167 (active). The normalized growth (locus YGR092W, strain DBF2, stronger effect = lower value) was 0.155 (active), the normalized growth [2] was 0.124 (active) and the normalized growth [3] was 0.17 (active). For the same compound, the normalized growth (locus YHR082C, strain KSP1, stronger effect = lower value) was 0.163 (active), the normalized growth (locus YHR205W, strain SCH9, stronger effect = lower value) was 0.0272 (active) and the normalized growth (locus YIL147C, strain SLN1, stronger effect = lower value) was 0.215 (active). The normalized growth [4] was 0.116 (active), the normalized growth (locus YJL128C, strain PBS2, stronger effect = lower value) was 0.391 (active) and the normalized growth (locus YJL157C, strain FAR1, stronger effect = lower value) was 0.118 (active). The normalized growth (locus YJR016C, strain ILV3, stronger effect = lower value) was 0.176 (active), the normalized growth (locus YJR066W, strain TOR1 (second series), stronger effect = lower value) was 0.114 (active) and the normalized growth [5] was 0.156 (active). For the same compound, the normalized growth (locus YKL048C, strain ELM1, stronger effect = lower value) was 0.322 (active), the normalized growth (locus YKL067W, strain YNK1, stronger effect = lower value) was 0.137 (active) and the normalized growth (locus YKL101W, strain HSL1, stronger effect = lower value) was 0.175 (active). For the same compound, the normalized growth (locus YKL193C, strain SDS22, stronger effect = lower value) was 0.155 (active), the normalized growth (locus YKL203C, strain TOR2, stronger effect = lower value) was 0.158 (active) and the normalized growth [6] was 0.218 (active). The normalized growth (locus YLR133W, strain CKI1, stronger effect = lower value) was 0.149 (active), the normalized growth (locus YLR403W, strain SFP1, stronger effect = lower value) was 0.0212 (active) and the normalized growth (locus YML070W, strain DAK1, stronger effect = lower value) was 0.172 (active). For the same compound, the normalized growth (locus YMR001C, strain CDC5, stronger effect = lower value) was 0.126 (active), the normalized growth (locus YMR205C, strain PFK2 (second series), stronger effect = lower value) was 0.138 (active) and the normalized growth (locus YMR277W, strain FCP1, stronger effect = lower value) was 0.144 (active). The normalized growth (locus YNL006W, strain LST8, stronger effect = lower value) was 0.13 (active), the normalized growth (locus YNL020C, strain ARK1, stronger effect = lower value) was 0.142 (active) and the normalized growth (locus YNL161W, strain CBK1, stronger effect = lower value) was 0.164 (active). The normalized growth [7] was 0.153 (active), the normalized growth (locus YNL207W, strain RIO2, stronger effect = lower value) was 0.21 (active) and the normalized growth (locus YNL222W, strain SSU72, stronger effect = lower value) was 0.177 (active). For the same compound, the normalized growth (locus YNL307C, strain MCK1 (second series), stronger effect = lower value) was 0.137 (active), the normalized growth (locus YOL078W, strain AVO1, stronger effect = lower value) was 0.154 (active) and the normalized growth (locus YOL136C, strain PFK27, stronger effect = lower value) was 0.161 (active). The normalized growth (locus YOR061W, strain CKA2, stronger effect = lower value) was 0.174 (active), the normalized growth (locus YOR119C, strain RIO1, stronger effect = lower value) was 0.155 (active) and the normalized growth [8] was 0.171 (active). For the same compound, the normalized growth (locus YOR329C, strain SCD5, stronger effect = lower value) was 0.164 (active), the normalized growth (locus YPL031C, strain PHO85, stronger effect = lower value) was 0.135 (active) and the normalized growth (locus YPL153C, strain RAD53, stronger effect = lower value) was 0.133 (active). For the same compound, the normalized growth (locus YPL204W, strain HRR25, stronger effect = lower value) was 0.142 (active), the normalized growth (locus YPL209C, strain IPL1, stronger effect = lower value) was 0.159 (active) and the normalized growth [9] was 0.216 (active). For the same compound, the normalized growth (locus YPR025C, strain CCL1, stronger effect = lower value) was 0.181 (active), the normalized growth (strain NNK1, stronger effect = lower value) was 0.304 (active) and the normalized growth (strain TSCII, stronger effect = lower value) was 0.157 (active).

Compound `CC(C)(O/N=C(/C(=O)N[C@@H]1C(=O)N2C(C(=O)[O-])=C(C[n+]3ccccc3)CSC12)c1csc(N)n1)C(=O)O` (stereo partly drawn) has a normalized growth [2] of 1.02, a normalized growth [3] of 1.02 and a normalized growth [4] of 1.01. The normalized growth [5] was 0.95, the normalized growth [6] was 1.05 and the normalized growth [7] was 0.962. The normalized growth [8] was 1.02 and the normalized growth [9] was 1.03.

`COc1cc(C2N=C(c3ccc(Cl)cc3)SC(c3ccc(Cl)cc3)=N2)cc(OC)c1OC` showed a normalized growth (locus YAL013W, strain DEP1, stronger effect = lower value) of 1, a normalized growth (locus YBR229C, strain ROT2, stronger effect = lower value) of 1.01 and a normalized growth [1] of 1.02. It also gave a normalized growth (locus YDL134C, strain PPH21, stronger effect = lower value) of 1.03, a normalized growth (locus YDR150W, strain NUM1, stronger effect = lower value) of 1.02 and a normalized growth (locus YEL061C, strain CIN8, stronger effect = lower value) of 0.997. It also gave a normalized growth (locus YGR078C, strain PAC10, stronger effect = lower value) of 1.01, a normalized growth [2] of 0.991 and a normalized growth (locus YHR087W, strain rtc3, stronger effect = lower value) of 1.02. The normalized growth (locus YJR043C, strain POL32, stronger effect = lower value) was 1.03, the normalized growth (locus YJR075W, strain HOC1, stronger effect = lower value) was 0.991 and the normalized growth (locus YLR039C, strain RIC1, stronger effect = lower value) was 1.02. The normalized growth (locus YLR058C, strain SHM2 (second series), stronger effect = lower value) was 1.04, the normalized growth (locus YLR085C, strain ARP6, stronger effect = lower value) was 1 and the normalized growth (locus YLR262C, strain YPT6, stronger effect = lower value) was 1.03. It also gave a normalized growth (locus YML094W, strain GIM5, stronger effect = lower value) of 1, a normalized growth (locus YMR219W, strain ESC1, stronger effect = lower value) of 1 and a normalized growth (locus YMR263W, strain SAP30, stronger effect = lower value) of 0.949. It also gave a normalized growth (locus YNL153C, strain GIM3, stronger effect = lower value) of 1.01, a normalized growth (locus YNL298W, strain CLA4 (second series), stronger effect = lower value) of 1.02 and a normalized growth (locus YNL322C, strain KRE1, stronger effect = lower value) of 1. For the same compound, the normalized growth (locus YNR030W, strain Alg12, stronger effect = lower value) was 1.03, the normalized growth (locus YOL006C, strain TOP1, stronger effect = lower value) was 0.891 and the normalized growth (locus YPL055C, strain LGE1, stronger effect = lower value) was 0.974. It also gave a normalized growth (locus YPL241C, strain CIN2, stronger effect = lower value) of 1.01 and a normalized growth (locus YPR135W, strain CTF4, stronger effect = lower value) of 1.09.
